# Assay results: PubChem BioAssay AID1347147 (National Center for Advancing Translational Sciences (NCATS), 2019)
# Results filed as inconclusive are left out. Active and inactive are the calls of the source. Calls follow the shape of the dose curve; as a rule, active = well fitted inhibition curve with a large enough effect; inconclusive = small, poorly fitted or top-dose-only effect; inactive = no such curve, though single readings can be large or run the other way.
# Target: N-terminal Xaa-Pro-Lys N-methyltransferase 1 (Homo sapiens) (UniProt Q9BV86)
# Sequence (Q9BV86 whole entry, looked up): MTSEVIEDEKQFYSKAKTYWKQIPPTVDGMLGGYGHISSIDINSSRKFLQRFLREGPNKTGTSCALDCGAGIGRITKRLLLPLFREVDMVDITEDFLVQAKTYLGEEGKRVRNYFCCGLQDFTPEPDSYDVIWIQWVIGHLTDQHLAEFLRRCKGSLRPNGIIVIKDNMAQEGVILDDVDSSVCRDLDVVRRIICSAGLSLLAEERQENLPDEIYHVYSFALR
# Test: qHTS Assay for Inhibitors of N-terminal methyltransferase 1 (NTMT1): MTaseGlo Confirmatory Screen, Round 2
# Settings: NTMT1 enzyme, MTase-Glo SAH luminescence; series mostly up to 57.4 µM; activity change, negative = inhibition: at the top concentration
# Procedure, shortened: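 Luminescent MTase-Glo readout of SAH formed in 30 min at RT by 125 nM NTMT1, 100 µM SAM and 1 µM SPKRIA substrate, after ~15 min compound preincubation. Percent inhibition versus no-enzyme and DMSO controls was Hill-fitted.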
# 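For activity change, negative = inhibition in this document: plate controls were DMSO for no effect and no enzyme control for full effect.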
# Potency is read from the fitted curve at half-maximal effect.
SMILES,"activity change, negative = inhibition",Potency
O=C(N[C@@H](Cc1ccccc1)C(=O)CCl)OCc1ccccc1,-11% (inactive),–
CC#C[C@]1(O)CC[C@H]2[C@@H]3CCC4=CC(=O)CCC4=C3[C@@H](c3ccc(N(C)C)cc3)C[C@@]21C,-10.1% (inactive),–
CN(C)CCCN1c2ccccc2Sc2ccccc21,-0.647% (inactive),–
CCNC(=O)[C@H]1O[C@H](n2cnc3c(N)nc(NCCc4ccc(CCC(=O)O)cc4)nc32)[C@@H](O)[C@@H]1O,-23.9% (inactive),–
Cc1nnc(SCC2=C(C(=O)O)N3C(=O)[C@@H](NC(=O)Cn4cnnn4)[C@H]3SC2)s1,-2.31% (inactive),–
O=C(O)Cc1ccc(O)c(O)c1,-6.76% (inactive),–
O=C1NC(=O)C(=Cc2ccc(-c3ccc(F)cc3O)o2)S1,–,35.5 µM (active)
O=[N+]([O-])c1ccc2c(c1)S(=O)(=O)C=C2,1.82% (inactive),–
COC(=O)[C@H]1[C@H]2C[C@H]3c4[nH]c5ccccc5c4CCN3C[C@H]2CC[C@@H]1O,-3.05% (inactive),–
N#C/C(=C\c1ccc(O)c(O)c1)C(=O)NCCCNC(=O)/C(C#N)=C/c1ccc(O)c(O)c1,–,7.94 µM (active)
OC[C@H]1O[C@H](n2cnc3c(N[C@H]4CCC[C@@H]4O)ncnc32)[C@H](O)[C@@H]1O,-6.84% (inactive),–
O=c1oc(Cl)c(Cl)c2ccccc12,-8.27% (inactive),–
S=C(S)N1CCCC1,-11.1% (inactive),–
COc1cc2c(NC3CCN(CC4CCCCC4)CC3)nc(N3CCCCC3)nc2cc1OCCCN1CCCCC1,-2.53% (inactive),–
Nc1nc2ccc(Cl)cc2c2nc(-c3ccco3)nn12,1.12% (inactive),–
CCN1C(=O)C=CC1=O,-8.72% (inactive),–
O=c1c(O)c(-c2ccc(O)c(O)c2)oc2cc(O)cc(O)c12,–,inactive
COc1cc(CNC(=O)CCCCCCC(C)C)ccc1O,2.83% (inactive),–
CN(C)CCCN1c2ccccc2Sc2ccc(C(F)(F)F)cc21,-22.6% (inactive),–

SMILES,"activity change, negative = inhibition",Potency
COc1cccc(OC)c1OCCNCC1CSc2ccccc2O1 (configuration not stated),-12% (inactive),–
Cc1nn(-c2ccccc2)c(C)c1/C=N/N1CCN(Cc2ccccc2)CC1,-0.834% (inactive),–
Cc1ccccc1CNc1ncnc2c1ncn2[C@@H]1O[C@H](CO)[C@@H](O)[C@H]1O,16.9% (inactive),–
CSc1nc(N)c2ncn([C@@H]3O[C@H](COP(=O)(O)OP(=O)(O)OP(=O)(O)O)[C@@H](O)[C@H]3O)c2n1,-6.22% (inactive),–
O=c1[nH]c(=S)[nH]c(-c2ccccc2)c1Cc1c(O)ccc2ccccc12,-4.56% (inactive),–
CC1=C(\C=C/C(C)=C/C=C\C(C)=C\C(=O)O)C(C)(C)CCC1,-22.4% (inactive),–
Cc1cccc(C2CN(C)CCc3c2cc(O)c(O)c3Cl)c1 (configuration not stated),0.658% (inactive),–
COC(=O)[C@@H]1[C@H]2C[C@H]3c4[nH]c5ccccc5c4CCN3C[C@@H]2CC[C@@H]1O,1.4% (inactive),–
Oc1cc(O)c2c(c1)O[C@H](c1ccc(O)c(O)c1)[C@@H](O)C2,0.317% (inactive),–
Nc1[nH]c(=O)nc2c1ncn2C1OC(CO)C(O)C1O (configuration not stated),-1.32% (inactive),–
O=C(Nc1ccc([N+](=O)[O-])cc1Cl)c1cc(Cl)ccc1O,-11% (inactive),–
CC(C)=CCNc1ncnc2c1ncn2[C@@H]1O[C@H](CO)[C@@H](O)[C@H]1O,382% (inactive),–
CCN1CCC[C@H]1CNC(=O)c1cc(S(N)(=O)=O)ccc1OC,3.8% (inactive),–
O=S(=O)(c1cccc2c(Cl)cccc12)N1CCCNCC1,-19.2% (inactive),–
CN1Cc2sccc2C(c2ccc(O)c(O)c2)C1 (configuration not stated),-1.5% (inactive),–
Nc1nc(Nc2ccccc2)nc2c1ncn2[C@@H]1O[C@H](CO)[C@@H](O)[C@H]1O,14.3% (inactive),–
Oc1cc2c(cc1O)CN(C(=S)NCCc1ccc(Cl)cc1)CCC2,-11.8% (inactive),–
Cc1ccc(S(=O)(=O)/C=C/C#N)cc1,1.59% (inactive),–
